Assay results from PubChem BioAssay (NCI).
This is part of a sample that, as a whole, favours compounds with a hit. Of some 83,000 tested, about 20% had one in any assay.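 Each cell line was grown in a 96-well plate and treated with one concentration of compound for 48 hours. Values below 10 were considered active.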 Unmarked numbers belong to inactive results. Active and inactive are the calls of the source.

Test system: MDA-MB-468 breast
Test: NCI-60 one-dose screen, 48 h (100 = growth as untreated, 0 = no growth, -100 = all killed)
Settings: 10 µM unless noted

Row | Structure (SMILES) | growth
1 | CCC(c1cccc(Br)c1)C(C(=O)O)c1ccc(OC)cc1 (stereo not given) | 102%
2 | C=C(C[C@](O)(C(=O)/C=C/c1ccc(Cl)cc1)C(=O)OC)c1ccccc1 | 69.5%
3 | O=c1oc2cc(OS(=O)(=O)c3ccc(F)cc3)ccc2c2c1CCCCC2 | 31.3%
4 | COc1ccc([C@@H]2C(=O)N(c3cc(OC)c(OC)c(OC)c3)[C@H]2c2ccc(OC)c(O)c2)cc1 | -4.45% (active)
5 | C=C(C)[C@@H]1CC[C@]2(C(=O)OC)CC[C@]3(C)[C@H](CC[C@@H]4[C@@](C)(CCc5nn[nH]n5)[C@H](C(=C)C)CC[C@]43C)[C@@H]12 | -7.51% [100 µM] (active)
6 | O=[N+]([O-])c1ccc2c(c1)Cc1cc(I)ccc1-2 | 105%
7 | O=C(NO)c1ccc(Cn2c(=O)n(CCc3ccc(O)cc3)c(=O)c3ccccc32)cc1 | 29.8%
8 | C=C(c1ccc(C(=O)O)cn1)c1cc2c(cc1C)C(C)(C)CCC2(C)C | 91.5%
9 | CNC(=O)c1ccccc1Sc1ccc2c(/C=C/c3ccccn3)n[nH]c2c1 | 28%
10 | COc1ccc(/C=N/OCC(O)CNCc2ccccc2)cc1OC1CCCC1 (stereo not given) | 99.2%
11 | O=C1C=CC(=O)N1C1c2ccccc2-c2ccccc21 | 66.9%
12 | N#Cc1nc(-c2ccccc2)oc1S(=O)(=O)N1CCCCC1 | 21.8%
13 | CCCCCCNC(=O)Oc1ccc(/C(=C(\C)c2ccc(Cl)cc2)c2ccc(OCCN3CCCCC3)cc2)cc1 | 25.1%
14 | O=C1/C(=C/c2ccc([N+](=O)[O-])cc2)CN(C(=O)CCN2CCC(=NO)CC2)C/C1=C\c1ccc([N+](=O)[O-])cc1 | -33.6% (active)
15 | CC(Sc1nc2sc3c(c2c(=O)n1-c1ccc(Cl)cc1)CCCC3)C(=O)Nc1nc(-c2ccc(Br)cc2)cs1 (stereo not given) | 105%
16 | C/C(Cc1ccc(Cl)cc1)=C(\c1ccc(OCCCN(C)C)cc1)c1ccc(OC(=O)Cc2ccccc2)cc1 | 111%
17 | O=C(NCCNC(=O)c1ccc(Cl)cc1Cl)c1ccc(Cl)cc1Cl | 104%
18 | COc1cc(CCc2cc(NC(=O)c3ccc(N4C[C@@H](C)N[C@@H](C)C4)cc3)n[nH]2)cc(OC)c1 | 71.3%
19 | COc1cc(C)cc2oc3oc(=O)c(C(=O)c4cc5cc(Br)ccc5o4)cc3c(=O)c12 | 107%
20 | NCCCN1CCCC1=O | 116%

Row | Structure (SMILES) | growth
21 | CCn1cnc(C[C@H](NC(=O)[C@@H](NC(=O)Nc2cc(C(F)(F)F)cc(C(F)(F)F)c2)C(C)(C)C)C(=O)OC)c1 | -75.6% [100 µM] (active)
22 | CC[C@H]1OC(=O)[C@H](C)[C@@H](O[C@H]2C[C@@](C)(OC)[C@@H](O)[C@H](C)O2)[C@H](C)[C@@H](O[C@@H]2O[C@H](C)C[C@H](N(C)C)[C@H]2O)[C@](C)(O)C[C@H](C)CN(C)[C@H](C)[C@@H](O)[C@]1(C)O | 86.7%
23 | O=C(Nc1ccc(F)cc1F)c1cc(Cl)ccc1O | -4.07% (active)
24 | CCc1c(C(=O)Nc2ccc3ccccc3c2)[nH]c(C)c1C(C)=O | 83.7%
25 | Cn1cc(-c2csc(-c3cn(CCCN4CCOCC4)c4ccccc34)n2)c2cccnc21 | 65.1%
26 | COc1ccc(NC(=O)Cn2c(=O)sc3c(-c4ccc(Cl)cc4)cc(-c4ccc(Cl)cc4)nc32)cc1 | 114%
27 | O=C(CNC(=O)c1cccc2ccccc12)Nc1ccccc1Oc1ccc(O)cc1 | 27.5% [5 µM]
28 | CCOC(=O)c1coc(C(=O)OCC)c1C(=O)OCC | 107%
29 | O=C(O)[C@@H](Cc1ccc2ccccc2c1)NC(=O)n1c2ccccc2c2ccccc21 | 11.9%
30 | Cn1cc(-c2csc(-c3cn(CCO)c4ccc(F)cc34)n2)c2cccnc21 | -16.5% (active)
31 | CC/C(=C(/c1ccc(Cl)cc1)c1ccc(OCCN2CCCC2)cc1)c1ccccc1 | 46.9%
32 | CCOP(=O)(OCC)OC[C@]12CCC(C)(C)C[C@H]1C1=CC[C@@H]3[C@@]4(C)C/C(=C\c5cccnc5)[C@H](OP(=O)(OCC)OCC)C(C)(C)[C@@H]4CC[C@@]3(C)[C@]1(C)CC2 | -0.445% (active)
33 | CCN1C(=O)N(CC)C2C1NN=c1s/c(=C\c3cc4ccccc4[nH]3)c(=O)n12 (stereo not given) | -9.55% (active)
34 | NS(=O)(=O)c1ccc(C(=O)NN2C(=O)c3ccccc3C2=O)cc1 | 122%
35 | CCOc1ccc2c(c1)CC[C@@H]1[C@@H]2CC[C@]2(C)[C@@H](O)[C@@H](O)C[C@@H]12 | 87.5%
36 | CC(=O)CC(=O)N(C)C | 96.8%
37 | COc1cccc(C2C(C#N)=C(N)Oc3cc(OCCCCCC[P+](c4ccccc4)(c4ccccc4)c4ccccc4)ccc32)c1 (stereo not given) | -64.3% (active)
38 | COc1ccc(Nc2cc(NC(=O)CNc3cc(OC)c(Cl)c(OC)c3Cl)ncn2)cc1 | 80.8%
39 | CN1CCN(CC(=O)Nc2ccc(-c3nc4ccccc4s3)cc2)CC1 | -11.4% (active)
40 | Oc1cc(O)c(Br)cc1Br | 101%
